Mtb FBA inh – inhibitors of M. tuberculosis fructose-bisphosphate aldolase. actives 2.3% (n = 360,000). inhibition, % at 1 µM. AID 588726. P9WQA3. purified M. tuberculosis FBA, fluorescence read-out; in the data active means inhibition above about 27%;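 further: 0% = vehicle and 100% = reference inhibitor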
GDH-TPI counter – counter-screen for M. tuberculosis FBA inhibitors: GDH-TPI coupled enzymes | GDH-TPI coupled enzyme counterscreen, NADH absorbance | AID 588335 | actives 1.2% (n = 360,000) | inhibition, % at 4.8 µM; in the data active means inhibition above about 30%;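 further: 0% = DMSO wells and 100% = wells lacking the enzyme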
DUSP3 inh – blocks human VHR1 dual specificity phosphatase. P51452. inhibition, % at 13.3 µM. AID 1654. actives 0.52% (n = 290,000). recombinant VHR phosphatase, pNPP absorbance; in the data active means inhibition above about 50%
Target sequence (P51452 whole entry, looked up): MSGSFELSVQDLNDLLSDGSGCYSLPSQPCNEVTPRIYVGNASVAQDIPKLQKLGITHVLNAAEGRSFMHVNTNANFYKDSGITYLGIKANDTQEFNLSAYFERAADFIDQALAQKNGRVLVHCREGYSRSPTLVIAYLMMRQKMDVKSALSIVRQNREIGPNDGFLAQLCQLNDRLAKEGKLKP
Mtb hypoxia inh – Mtb hypoxia fluorescent reporter inhibition; M. tuberculosis hypoxia-regulated fluorescent reporter, fluorescence; fluorescence inhibition, % (no concentration beside the values); actives 0.1% (n = 300,000); AID 1159583; in the data active means fluorescence inhibition mostly above about 23%, no sharp cut-off; inactive means mostly below about 17%
Mtb bLac sens – beta-lactam sensitization of Mtb H37Rv. actives 0.27% (n = 330,000). AID 434955. inhibition, % at 25 µM. M. tuberculosis H37Rv growth with meropenem, percent inhibition; call rule not given here;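 further: growth measured after seven days incubation then overnight dye step; 0% = bacteria only wells and 100% = bacteria with antibiotic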
Numbers without * were called inactive; ? = inconclusive; nt = no result shown; + = active, no number. The list is not random: actives were taken first. Their share in the collection is about 3.6%.

SMILES	Mtb FBA inh	GDH-TPI counter	DUSP3 inh	Mtb hypoxia inh	Mtb bLac sens
CCOc1ccccc1Nc1ncnc2ccccc12	188.7*	6.9	1.8	3.7	3.6
Cc1csc2ncc(C(=O)N3CCc4ccccc43)c(=O)n12	4.8	51.9*	nt	-1.3	-2.4
CC(C)C(=O)Nc1nnc(CCN2CCOCC2)s1	0.2	1.7	51.2*	-7.5	1.4
O=C(Cc1ccccc1)NN=Cc1ccc(OC(=O)/C=C\c2ccco2)cc1	nt	nt	nt	-1.3	nt
CC(C)CC(NC(=O)c1nc[nH]c1C(=O)NCCNC(=O)OC(C)(C)C)C(=O)CNCCNC(=O)c1[nH]cnc1C(=O)NC(C)C(=O)OC(C)(C)C (configuration not stated)	nt	nt	nt	11.6	nt
C=CCc1cccc(C=Nc2ncccc2O)c1O	nt	nt	nt	-1.9	nt
Cc1coc2cc3oc(=O)c(CCC(=O)NCC(=O)O)c(C)c3cc12	27.6*	13.6	-6.7	-1.8	-1.2
O=C1c2ccc3c4c(ccc(c24)C(=O)N1c1cccc(O)c1)C(=O)N(c1cccc(O)c1)C3=O	3.0	35.1*	-15.2	-9.8	7.6
Cc1nc(NC(=O)c2ccc(Br)s2)sc1C(=O)N(C)C	0.2	34.7*	6.2	7.9	-3.9
COc1ccc(CCNC(=O)c2ccc3nc4cc(Cl)ccc4c(=O)n3c2)cc1OC	11.2	5.2	1.0	-17.0	2.4
O=S1c2ccccc2-c2ccccc21	0.9	-0.9	nt	nt	nt
CCCCC(=O)O[C@]1(C(=O)CO)CCC2C3CCC4=CC(=O)CC[C@]4(C)C3C(O)C[C@@]21C (some centres not stated)	nt	nt	nt	-1.6	nt
N#Cc1nc(-c2ccccc2F)oc1N1CCN(C(=O)c2ccco2)CC1	115.2*	12.4	6.2	11.6	-17.2
CC(=O)Nc1ccc(NC(=O)C(C)OC(=O)c2ccc(S(=O)(=O)N3CCCCC3)cc2)cc1 (configuration not stated)	1.1	7.9	nt	16.9	2.0
CN(C)c1ccc(C=NNC(=S)NCc2ccccc2)cc1	nt	nt	nt	4.2	nt
O=C(Cc1ccccc1)NN=C/C=C/c1ccccc1[N+](=O)[O-]	nt	nt	nt	-6.8	nt
FC(F)(F)C(F)(F)C(F)(F)c1nc2nc(Cl)c(Cl)nc2[nH]1	14.3	34.2*	nt	nt	nt
COc1ccc2c(c1)CC/C(=C\c1ccc(OC)c(Cn3cccn3)c1)C2=O	-1.6	38.3*	1.6	10.8	6.3
C#CCOCCOCCOCCNc1nc(N2CCN(C(=O)C(CCCCN)n3cc(C(N)C(C)CC)nn3)CC2)nc(N2CCN(C(=O)C(Cc3cc4ccccc4[nH]3)n3cc(C(N)C(C)CC)nn3)CC2)n1 (configuration not stated)	nt	nt	nt	7.9	nt
CC(C)CCn1c(N)c(C(=O)OCC2CCCO2)c2nc3ccccc3nc21 (configuration not stated)	134.3*	8.2	10.5	8.9	88.6
Cc1ccc2oc(-c3ccco3)cc(=O)c2c1	122.7*	31.3*	13.8	8.0	-0.3
COc1ccc(C=NN(C)C2=NS(=O)(=O)c3ccccc32)cc1	nt	nt	nt	17.2	nt
COc1ccc(OC)c(NC(=O)c2cc3c(=O)n4ccccc4nc3n2C)c1	-2.7	5.7	29.3	8.0	7.6
COC(=O)Cn1c(=NC(=O)c2ccc(S(=O)(=O)N3CCOCC3)cc2)sc2cc(S(N)(=O)=O)ccc21	2.1	32.1*	17.5	10.0	1.8
COC(=O)c1ccccc1NS(=O)(=O)c1ccc2c(c1)oc(=O)n2C	-2.9	-0.4	51.7*	1.3	-3.7
SMILES	Mtb FBA inh	GDH-TPI counter	DUSP3 inh	Mtb hypoxia inh	Mtb bLac sens
O=C(N/N=C/C=C\c1ccccc1[N+](=O)[O-])c1cc(-c2ccc3ccccc3c2)n[nH]1	-2.6	13.2	51.5*	nt	nt
Cc1ccc(NC(=O)/C(C#N)=N/Nc2ccc(C(=O)O)cc2)c(C)c1	-10.6	57.5*	3.3	nt	-4.2
CNc1cccc(-c2cccc(O)c2)n1	18.0	-2.6	nt	nt	nt
O=c1[nH]c(=S)n(Cc2ccc(F)cc2)c(O)c1C=NCc1cccnc1	-3.4	35.0*	40.9	-6.3	12.2
CN(C)c1ccc(/C=C2\C(=O)NC(=O)N(CCc3ccc(F)cc3)C2=O)cc1	0.7	46.9*	4.8	6.4	-0.3
O=C(O)Cc1ccc(Nc2cnn(C34CC5CC(CC(CC(=O)O)(C5)C3)C4)c(=O)c2Cl)cc1	-0.3	50.6*	25.0	-5.4	-12.8
CN1C(=S)SC(N(O)C(=O)Nc2ccccc2)C1(C)C (configuration not stated)	0.3	-5.2	-13.3	11.8	0.4
O=C1c2ccccc2NC(c2cccc([N+](=O)[O-])c2)N1CCc1ccccc1 (configuration not stated)	-2.1	4.2	20.4	14.7	-2.6
N#Cc1nc(Cc2cccc3ccccc23)oc1NCc1ccco1	0.3	-2.5	27.9	2.4	20.7
Cc1cc(NC(=O)CCC(=O)N(c2ccccc2)C(C(=O)NC2CCCC2)c2ccccc2)no1 (configuration not stated)	5.8	-5.8	-5.3	nt	-4.8
Cc1ccc2[nH]c3c(c2c1)CCCC3=O	12.1	12.0	3.6	nt	5.7

Screening results (PubChem BioAssay)
